Inconclusive results are not listed. Active and inactive are the calls of the source. Rule for the calls: active = hit-call score of the fitted dose curve at least 0.9, where 1 is the maximum; inconclusive = response in the unintended direction; inactive = score below 0.9.
These compounds were tested against Steroid hormone receptor ERR1 (Homo sapiens) (UniProt P11474) (assay: ATG_ERRa_TRANS: Attagene TRANS-FACTORIAL HepG2 Assay for human Estrogen-Related Receptor alpha (ERRa) (AID 2282971)). Conditions: HepG2 Attagene TRANS reporter, ERRa transactivation.
Chain of Steroid hormone receptor ERR1 (Homo sapiens) (P11474 whole entry, looked up): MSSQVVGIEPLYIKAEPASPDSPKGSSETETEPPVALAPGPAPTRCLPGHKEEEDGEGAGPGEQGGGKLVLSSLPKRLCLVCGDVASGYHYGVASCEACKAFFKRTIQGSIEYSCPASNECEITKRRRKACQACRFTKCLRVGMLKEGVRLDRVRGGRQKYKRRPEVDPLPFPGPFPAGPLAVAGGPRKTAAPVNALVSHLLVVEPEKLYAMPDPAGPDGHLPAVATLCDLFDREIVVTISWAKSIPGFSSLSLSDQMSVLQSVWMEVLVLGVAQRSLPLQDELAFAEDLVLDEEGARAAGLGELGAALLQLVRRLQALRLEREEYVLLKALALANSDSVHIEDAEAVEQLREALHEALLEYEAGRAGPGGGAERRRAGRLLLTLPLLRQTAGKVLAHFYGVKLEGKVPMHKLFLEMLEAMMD
Experimental: ATG_TRANS is a cell-based, multiplexed-readout assay that uses HepG2, a human liver cell line, with measurements taken at 24 hours after chemical dosing in a 24-well plate.ATG_ERRa_TRANS is one of 30 assay component(s) measured or calculated from the ATG_TRANS assay. It is designed to make measurements of mRNA induction, a form of inducible reporter, as detected with fluorescence intensity signals by Reverse transcription polymerase chain reaction (RT-PCR) and Capillary electrophoresis technology.Data from the assay component ATG_ERRa_TRANS was analyzed into 1 assay endpoint. This assay endpoint, ATG_ERRa_TRANS, was analyzed in the positive analysis fitting direction relative to DMSO as the negative control and baseline of activity. Using a type of inducible reporter, measures of mRNA for gain-of-signal activity can be used to understand the reporter gene at the transcription factor-level as they relate to the gene ESRRA. Furthermore, this assay endpoint can be referred to as a primary readout, because this assay has produced multiple assay endpoints where this one serves a reporter gene function. To generalize the intended target to other relatable targets, this assay endpoint is annotated to the nuclear receptor intended target family, where the subfamily is steroidal.
Human liver HepG2 cells are transiently transfected with multiple reporter transcription units (MRTUs) in 6-well plates using FuGene 6 reagent (Roche; 3 ml FuGene/1 mg DNA). The MRTU constructs are regulated by a cis-regulating element (promoter). […] A major difference between the CIS and TRANS system is that in CIS activities of endogenous TFs are measured, whereas the TRANS assay evaluates changes in activities of exogenous, chimeric NR-Gal4 proteins. […] At the end of 24 hour incubation, total RNA was isolated using TriZol reagent (Invitrogen). The isolated RNA is then reverse-transcribed using oligo(dT) primer and Mo-MLV reverse transcriptase (Invitrogen) with DNAse I (Ambion) treatment for 30 min. The one-tenth of the produced cDNA was amplified by PCR using Taq DNA polymerase (Invitrogen) and two reporter sequence-specific primers. The PCR products were fluorescently labeled by primer extension with 6-arboxyfluorescein (6-FAM) 5'-labeled reporter sequence-specific primer (2 min at 95 C, 20 s at 68 C and 10 min at 72 C) and these products were digested with 5U of HpaI (New England Biolabs) for 2h at 37 C. The fragments were purified using Qiaquick PCR columns (Qiagen), analyzed on an ABI 3130xL genetic analyzer (Applied Biosystems) with peak positions identified by using a set of X-rhodamine (ROX)-labeled MapMarker1000 molecular weight standards (BioVentures). The raw capillary electrophoresis data was processed using Attagraph software (Attagene).

outcome, inactive:
CC(C)(C)c1ccc(N)cc1, Cc1cccc(C(=O)O)c1, COc1cc(NC(=O)CC(C)=O)c(OC)cc1Cl, O=c1cc[nH]c(=S)[nH]1, O=S(=O)(O)c1cc(S(=O)(=O)O)c2ccc3c(S(=O)(=O)O)cc(S(=O)(=O)O)c4ccc1c2c43, Nc1cccc(C(F)(F)F)c1, COCCCOCCCOC, SCCc1cnccn1, O=C1CCCC1, [Cl][In]([Cl])[Cl], O=C1c2cccc(O)c2C(=O)c2c(O)cc(CO)cc21, CC1=Nc2ccc3ccccc3c2C1(C)C, CCC(C)OC(=O)c1ccc(O)cc1 (stereo not given), CC(C)C1=CC2=CC[C@@H]3[C@](C)(CCC[C@@]3(C)C(=O)O)[C@H]2CC1, CCc1nccnc1C, C=CC(C)(C)C, CC(C)(C)C(=O)C=Cc1ccc(Cl)cc1, CCCCCCCCCCCCCCCC[N+](C)(C)CC, Cn1c([N+](=O)[O-])cnc1COC(N)=O, Cc1ccc(N/N=c2\c(=O)cc/c(=N/Nc3ccc(S(=O)(=O)O)cc3)c2=O)c(C)c1, COC(=O)c1ccc2cc(C(=O)OC)ccc2c1, C=CC=CC=CCCCCC, NC(=O)N=NC(N)=O, O=C(O)CCCC[C@@H]1SC[C@@H]2NC(=O)N[C@@H]21, Cc1c(C)c([N+](=O)[O-])c(C(C)(C)C)c([N+](=O)[O-])c1C, COc1ccc(C(Cl)=C(c2ccc(OC)cc2)c2ccc(OC)cc2)cc1, CCCOCCOCCOCCO, CC(=O)OCc1ccco1, O=C(c1ccccc1)c1ccc(O)c(O)c1O, CCC(Cc1ccccc1)(C(=O)c1ccc(N2CCOCC2)cc1)N(C)C (stereo not given), N#[N+]c1ccc2c(S(=O)(=O)[O-])cccc2c1O, CC(=O)[C@@]1(O)CC[C@H]2[C@@H]3C[C@H](C)C4=CC(=O)C=C[C@]4(C)[C@@]3(F)[C@@H](O)C[C@@]21C, CCCCCCCOC(=O)CCC, CCCCCCCCCCc1ccccc1, Cc1cc(C)c(C)c(O)c1, CCCCCCOC(=O)C(C)CC (stereo not given), Cc1cc(=O)n(-c2ccccc2)n1C, CC/C=C\CCOC(=O)CCCCC, CCCCCC/C=C/C=O, O=C(Oc1ccccc1)c1ccc2ccccc2c1O
